{"source": "paper PMC5540273", "about": "(PLoS ONE, 2017);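 further: KINOMEscan kinase panel screen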", "data": [{"test_system": "T1, VPS34", "T1 construct": "gene PIK3C3", "conditions": "concentration: 1 μM, replicates: in singlicate; n = 1", "units": {"%Inh": "%"}, "values": [{"compound": "O=C(NCCNc1ccnc(Nc2ccc(F)cc2)n1)Nc1ccc2c(c1)OCO2", "note": "[GSK1379882]", "%Inh": 0}, {"compound": "O=C(NCc1cccs1)c1cc(C(=O)c2c(Cl)cccc2Cl)c[nH]1", "note": "[GW823670]", "%Inh": 0}, {"compound": "Cc1ccc(-c2ccc3c(ccc4sc5c(c43)NC[C@@H](C)N=C5N(C)C)n2)cn1", "%Inh": 0}, {"compound": "Cc1cc(Nc2nc(-c3cccc(C)n3)nc3ccccc23)ccn1", "note": "[GW872411]", "%Inh": 0}, {"compound": "Nc1nc(-c2ccccc2F)c(-c2ccnc3ccccc23)s1", "note": "[GW560459]", "%Inh": 0}, {"compound": "COc1ccc(-c2cc3c(C)nc(N)nc3n([C@H]3CC[C@H](O)CC3)c2=O)cn1", "%Inh": 0}, {"compound": "OCCCNc1nccc(-c2c(-c3cccc(C(F)(F)F)c3)nn3cc(C(F)(F)F)ccc23)n1", "note": "[GW630813]", "%Inh": 0}, {"compound": "CN(C)c1cc(-c2ccc3c(N)n[nH]c3c2)nc(N)n1", "note": "[GSK2219329]", "%Inh": 0}, {"compound": "Cl.c1ccc(Cn2cnc3cc(Nc4ncnc5ccccc45)ccc32)cc1", "note": "[GW272142]", "%Inh": 0}, {"compound": "Cc1cccc(-c2cc(-c3c[nH]nc3-c3ccccn3)ccn2)c1", "note": "[GW679395]", "%Inh": 0}, {"compound": "CCC(=O)c1c(-c2ccccc2)c2cc(Cl)ccc2c(=O)n1Cc1cc(S(C)(=O)=O)n(CCC(C)(C)O)n1", "%Inh": 0}, {"compound": "Cc1nnc(-c2ccc(C)c(-c3ccc(C(=O)O)cc3)c2)o1", "note": "[GW608005]", "%Inh": 0}, {"compound": "COc1cc2nccc(Nc3ccc(OCc4ccc(NC(C)=O)cc4)cc3)c2cc1OC.Cl", "note": "[GW440135]", "%Inh": 0}, {"compound": "COC(=O)c1c(-c2ccccc2)c2cc(Br)ccc2c(=O)n1Cc1ccc(NC(=O)CCC(=O)O)cc1", "%Inh": 0}, {"compound": "Cc1nc(N(C)[C@H]2CN(C(=O)CC#N)CC[C@H]2C)c2cc[nH]c2n1", "%Inh": 0}, {"compound": "COc1cc2ncn(-c3cc(OCc4ccncc4)c(C(N)=O)s3)c2cc1OC", "note": "[GSK336313]", "%Inh": 5}, {"compound": "CCC(=O)c1c(-c2ccccc2)c2cc(Cl)ccc2c(=O)n1Cc1cc(S(C)(=O)=O)n(CC(N)=O)n1", "%Inh": 0}, {"compound": "CCS(=O)c1ccc(-c2coc3ccc(-c4nnc(C)o4)cc23)cc1", "note": "(stereo not drawn)", "%Inh": 15}, {"compound": "COc1ccc(-c2cc3c(C)nc(N)nc3n([C@H]3CC[C@H](OCCO)CC3)c2=O)cn1", "%Inh": 0}, {"compound": "CC(C)(C)c1ccc(C(=O)Nc2cn3cc(-c4ccccc4)ccc3n2)cc1", "%Inh": 0}, {"compound": "COc1cc(Nc2nccc(N3CCC(NC(=O)C4COc5ccccc5O4)C3)n2)cc(OC)c1OC", "note": "(stereo not drawn) [GSK1379761]", "%Inh": 16}, {"compound": "CN1C(=O)C(Nc2ccccc2)=C(c2ccccc2)C1=O", "note": "[SB-300079]", "%Inh": 30}, {"compound": "COc1ccc(-n2cnc3c(N)ncnc32)cc1", "note": "[SKF-97236]", "%Inh": 27}, {"compound": "CCc1ccc(-c2ccc3c(c2)-c2nn(C)cc2S(=O)(=O)N3C)cc1", "%Inh": 0}, {"compound": "Cc1ccc(Oc2ccc(Nc3ncnc4cc[nH]c34)cc2C)cn1", "%Inh": 20}, {"compound": "O=C(Nc1n[nH]c2nc(-c3ccccc3)c(Br)cc12)C1CC1", "note": "[SB-708998]", "%Inh": 0}, {"compound": "Cc1ccccc1COc1cc(-n2cnc3cc(Cl)ccc32)sc1C(N)=O", "note": "[GW813349]", "%Inh": 84}, {"compound": "COc1cc(OC)cc(-c2cc3cnc(N)nc3nc2NC(=O)NC(C)(C)C)c1", "%Inh": 0}, {"compound": "COc1cc(Nc2nccc(N3CCC(NC(=O)C(C)c4ccc(Cl)cc4)C3)n2)cc(OC)c1OC", "note": "(stereo not drawn) [GSK1379757]", "%Inh": 0}, {"compound": "CCCC(=O)Nc1n[nH]c2ncc(-c3cccc4ccccc34)cc12", "note": "[SB-642057]", "%Inh": 0}, {"compound": "COc1ccc(-c2coc3ccc(-c4nnc(SCc5cccc(C#N)c5)o4)cc23)cc1", "%Inh": 0}, {"compound": "Cc1nnc(-c2ccc3ncn(-c4ccc(S(C)=O)cc4)c3c2)o1", "note": "(stereo not drawn)", "%Inh": 15}, {"compound": "O=C1NC(=O)C(c2ccccc2)=C1Nc1cccc(O)c1", "note": "[SB-390534]", "%Inh": 19}, {"compound": "Nc1ncnc2c1ncn2-c1cccc2ccccc12", "note": "[SKF-97184]", "%Inh": 56}, {"compound": "COc1ccc(Nc2nccc(N3CCC(NS(=O)(=O)c4ccc(NC(C)=O)cc4)C3)n2)cc1", "note": "(stereo not drawn) [GSK1379729]", "%Inh": 92.3}, {"compound": "COc1cc2ncn(-c3cc(OCc4ccc(S(C)(=O)=O)cc4)c(C(N)=O)s3)c2cc1OC", "note": "[GW869979]", "%Inh": 33}]}]}
